Each structure is given as a SMILES string. Inconclusive results are not listed. A call without a number means that no potency is given here. Values without a mark were called inactive. Activity calls are given as the source filed them. Calls come from the whole dose curve; as a rule, active = well fitted cell-killing curve with a large enough effect; inconclusive = small, poorly fitted or top-dose-only effect, or effect the other way; inactive = flat fitted curve, though single readings scatter.

The subject of this assay is JEG-3. The assay is described as follows: Primary qHTS to identify gynecologic anti-cancer compounds using libraries of approved drugs and bioactive compounds (AID 1345084). Note: nearly all actives have a fitted effect of over 55% in size. The following applies: Gynecologic cancer cell panel viability, ATPlite luminescence, 48 h; series mostly up to 57.5 µM. In a few lines: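 Cytotoxicity screen measuring ATP content by luciferase luminescence. Each compound is applied at five concentrations for 48 h at 37 C with 5% CO2.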
A general note: In qHTS, concentration-response curves come from the screen itself.
`C/C=C/[C@@H]1C=C[C@@H]2C[C@H](C)CC[C@H]2[C@]1(C)/C(O)=C1/C(=O)[C@@H](CO)N(C)C1=O`: the Potency result was “inactive”. `CNc1nc(NCc2ccc(NS(C)(=O)=O)cc2Cl)cc(-c2ccccn2)n1`: the Potency entry was “inactive”.

On to `N#CC(CCCN1CCN(/N=C/c2cccnc2)CC1)(c1ccccc1)c1ccccc1`, for which the Potency result was “inactive”. Turning to `CCc1cc2c(cc1CC)CC(NCC(O)c1ccc(O)c3[nH]c(=O)ccc13)C2` (stereo not drawn), the Potency result was “inactive”.

For the molecule `CC(=O)OC1C(OC(=O)c2ccccc2)C2C(=C(C)CCC2(C)C)C23CCC(C)(C2)C(=O)CC13` (stereo not drawn), the Potency result was “inactive”.

With `CCCc1cc(C)n(C)c(=O)c1CN(C)C(=O)c1cc(-c2ccc(N3CCN(C(C)C)CC3)nc2)cc2c1cnn2C(C)C`, the Potency entry was “inactive”. The same measure, in the same setting: in the case of `COC(=O)c1cc(Br)cnc1N1CCC(NC2CCCCC2)C(O)C1` (stereo not drawn) it was “inactive”; in that of `Cc1ccc(C2(C(=O)N3CCC(n4nc(-c5ccccc5)oc4=O)CC3)CC2)cc1`, “inactive”; in that of `Cc1c(C2=CCN(C(=O)N(C)C(C)C)CC2)nnn1-c1cccnc1F`, “inactive”. On the same count and under the same terms, in the case of `NC(N)=NC(=O)c1cnn(-c2cccc3ncccc23)c1C1CC1` it was “inactive”; in that of `CC1(C)OC[C@H](NC(=O)Nc2ccc(Br)cc2Br)[C@H](c2ccccc2)O1`, “inactive”; in that of `O=C(Nc1ccccc1)c1ccc(Nc2nnc(-c3ccc(O)cc3)c3ccccc23)cc1`, “inactive”. Consider `CCCc1ccc(OCC(=O)N(Cc2nc(-c3cccnc3)no2)C(C)C)cc1`, for which the Potency entry was “inactive”. For the molecule `C/C(=C/C=C\C=C\Cc1cnco1)[C@@H](O)C(C)(C)C(N)=O`, the Potency result is “inactive”. For the molecule `CCC(C)CNCC(=O)N1CCC2SC=CC2C1COc1cccc(C)c1` (stereo not drawn), the Potency result was “inactive”. With `CNC(=O)c1cc(Oc2ccc(NC(=O)c3cccc(C(F)(F)F)c3)cc2)ccn1`, the Potency entry was “inactive”. As for `CC(F)(F)CN1CCOc2c(nn(-c3ccccc3Cl)c2-c2ccc(Cl)cc2)C1=O`, the Potency entry is “inactive”. Turning to `COc1cc(CN(CCN)C(=O)c2cccs2)ccc1OCc1ccccc1`, the Potency entry was “inactive”. `CO[C@H]1[C@@H](O)[C@H](O[C@H]2CC[C@@]3(C)C(CCC4C3CC[C@]35COC6(COC(=O)C6)C3CCC45O)C2)O[C@@H](C)[C@@H]1OC1OC(CO)C(OC2OC(CO)C(O)C(O)C2O)C(O)C1O` (stereo partly drawn): the activity change, negative = cytotoxicity is 18.5% [at 11.6 µM]. As to `O=C1c2ccc(Nc3ccc(F)cc3F)cc2CCc2ccc(OCC(O)CO)cc21` (stereo not drawn), the Potency result is “inactive”.

Turning to `O=S(=O)(c1ccccc1)N(CC(F)(F)F)c1ccc(C(O)(C(F)(F)F)C(F)(F)F)cc1`, the Potency result was “inactive”.

In the case of `CCC(C)CNCC(=O)N1CCc2sccc2C1COc1cccc(C)c1` (stereo not drawn), the Potency entry is “inactive”.

Take `COc1cc(C(C)C)c(Oc2cnc(N)nc2N)cc1I`: the Potency entry is “inactive”. With `Cc1cc(C)cc(-c2cnc3cc(Cl)c(-c4cccc(O)c4)cc3c2OCCCN)c1`, the Potency entry was “inactive”. Consider `C=CC(C)(O)CC/C=C(\C)C(=O)OC1C(O)C(CO)OC(OC(=O)C23CCC(C)(C)CC2C2=CCC4C5(C)CCC(OC6OC(COC7OCC(OC(C)=O)C(O)C7OC7OC(COC(C)=O)C(O)C(O)C7OC(C)=O)C(O)C(O)C6OC6OCC(O)C(O)C6O)C(C)(C)C5CCC4(C)C2(C)C(O)C3O)C1OC1OCC(OC2OCC(O)C(OC3OCC(O)C(O)C3O)C2O)C(O)C1O` (stereo not drawn), for which the activity change, negative = cytotoxicity is -2.85% [at 6.55 µM]. Regarding `CCc1cccc(CC)c1-n1c(C=C(C)C)c(C(=O)N2CCNCC2)cc(-c2nc(-c3ccc(C(F)(F)F)cc3)cs2)c1=O`, the Potency entry was “inactive”. In the case of `Cc1nc(Nc2ccc(F)cc2)nc(N2CCc3ccccc3C2C)c1C` (stereo not drawn), the Potency entry was “inactive”. On to `CCCn1ncc(CN2CCCC(C(=O)c3cccc(OC(C)C)c3)C2)c1C` (stereo not drawn), for which the Potency entry was “inactive”. Same read-out and setting: in the case of `Cc1ccc(N2CCN(CCC3NC(=O)c4ccccc43)CC2)cc1C` (stereo not drawn) it was “inactive”. `COc1ccc(S(=O)(=O)Nc2c(C)cc(C)cc2C)cc1`: the Potency entry is “inactive”. As for `O=C(NS(=O)(=O)c1ccc(Br)s1)c1ccc(Cl)cc1Cl`, the Potency result is “inactive”. Regarding `CC1(C)CC[C@]2(C(=O)O)CC[C@]3(C)C(=CCC4[C@@]5(C)C[C@@H](O)[C@H](O)[C@@](C)(CO)C5CC[C@]43C)[C@@H]2[C@@H]1O` (stereo partly drawn), the Potency result is “inactive”. On to `COc1cc2c(cc1-c1c(C)noc1C)ncc1[nH]c(=O)n(C(C)c3ccccn3)c12` (stereo not drawn), for which the Potency result is “inactive”. As to `CC1(C)CCC(C)(C)c2cc(C#Cc3ccc(C(=O)O)cc3)ccc21`, the Potency entry was “inactive”. `Cc1nc2c(C(F)(F)F)cccc2nc1-c1ccc(-c2cccc(S(C)(=O)=O)c2)cc1`: the Potency result was “inactive”.

For the molecule `CC(C)C[C@@H](C(=O)N[C@@H](Cc1ccc(OCc2ccccc2)cc1)C(=O)NC(C)(C)C)N(C)Cc1ccc(C(C)(C)C)cc1`, the Potency result was “inactive”.

Regarding `CC1=C(C(=O)OC2CCCCC2)C(c2ccc([N+](=O)[O-])cc2)C2=C(CC(C)(C)CC2=O)N1` (stereo not drawn), the Potency result is “inactive”. In the case of `C[C@@H]1O[C@@H](O[C@H]2[C@H](OC(=O)[C@]34CCC(C)(C)C[C@H]3C3=CCC5[C@@]6(C)C[C@H](O)[C@H](O[C@@H]7O[C@H](C(=O)O)[C@@H](O)[C@H](O)[C@H]7O)[C@@](C)(CO)C6[C@H](O)C[C@@]5(C)[C@]3(C)C[C@H]4O)O[C@@H](CO)[C@@H]2O)[C@H](O)[C@H](O)[C@H]1O[C@@H]1OC[C@@H](O)[C@H](O[C@H]2OC[C@](O)(CO)[C@H]2O)[C@H]1O` (stereo partly drawn), the activity change, negative = cytotoxicity was -17.4% [at 6.55 µM].

For the origin of these results see PubChem BioAssay (NCATS).
